Experimental data reported in publication PMC12820563, “FoxP3 forms a head-to-head dimer in vivo and stabilizes its multimerization on adjacent microsatellites”.
In all, about 16,000 sequences were measured (“rpm ratio (pull-down/input)”: median about 0.5, highest 2% from about 5.5 on). This is one part of a sample in which the highest values are shown more often than they occur.

target: T1, MBP-FoxP3dN (Mus musculus, UniProt Q99JB6 188-423); test: PD-seq (MBP pull-down with sequencing); 20 mM Tris-HCl pH 7.5, 100 mM NaCl, 1.5 mM MgCl2, 0.4 uM protein, 0.1 uM dsDNA library, 30 min, room temperature, amylose pull-down; high values mean tight binding; settings: protein: recombinant; tags: His6-MBP; chain copies: 2; dsDNA, one strand shown
T1 sequence: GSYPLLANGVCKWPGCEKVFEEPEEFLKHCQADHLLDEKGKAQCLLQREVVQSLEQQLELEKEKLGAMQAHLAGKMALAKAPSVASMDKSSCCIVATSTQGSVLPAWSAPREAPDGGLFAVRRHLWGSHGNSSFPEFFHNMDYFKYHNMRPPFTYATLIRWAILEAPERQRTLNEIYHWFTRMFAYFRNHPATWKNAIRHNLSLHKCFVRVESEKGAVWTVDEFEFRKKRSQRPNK
Procedure, shortened: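 E. coli-expressed mouse FoxP3 or FoxP1 fragment, N-terminus removed and tagged with His6-MBP, was used at 0.4 µM against 0.1 µM of a Klenow-filled degenerate double-stranded DNA library. After 30 min at room temperature in Tris pH 7.5 buffer with NaCl and MgCl2, complexes were pulled down on amylose resin and washed three times. Binding is pull-down over input reads-per-million enrichment from pooled replicates of the proteinase K-released, PCR-barcoded, Illumina-sequenced DNA.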

Sequence | binding signal
GATGATTGTTCTCCCAGCTGATGAATTTCAGCATTCGAGTAAACAAATTTTCCTAATCTTTCTGTTCAAGCGCCATCTAC | 4.99 RPM ratio (pull-down/input)
GATGATTGTTCTCCCAGCTGATGAATTGTTAGTTTCGAGTAAACAAATTTTCCTAATCTTTCTGTTCAAGCGCCATCTAC | 4.23 RPM ratio (pull-down/input)
GATGATTGTTCTCCCAGCTGATGAATTTGGTGTGTCGAGTAAACAAATTTTCCTAATCTTTCTGTTCAAGCGCCATCTAC | 3.91 RPM ratio (pull-down/input)
GATGATTGTTCTCCCAGCTGATGAATTGGGAAGGTCGAGTAAACAAATTTTCCTAATCTTTCTGTTCAAGCGCCATCTAC | 0.234 RPM ratio (pull-down/input)
GATGATTGTTCTCCCAGCTGATGAATTTTATGTATCGAGTAAACAAATTTTCCTAATCTTTCTGTTCAAGCGCCATCTAC | 3.53 RPM ratio (pull-down/input)
GATGATTGTTCTCCCAGCTGATGAATTTAGTTTCTCGAGTAAACAAATTTTCCTAATCTTTCTGTTCAAGCGCCATCTAC | 2.13 RPM ratio (pull-down/input)
GATGATTGTTCTCCCAGCTGATGAATTCAGTAGATCGAGTAAACAAATTTTCCTAATCTTTCTGTTCAAGCGCCATCTAC | 0.408 RPM ratio (pull-down/input)
GATGATTGTTCTCCCAGCTGATGAATTCTTTGTTTCGAGTAAACAAATTTTCCTAATCTTTCTGTTCAAGCGCCATCTAC | 0.575 RPM ratio (pull-down/input)
GATGATTGTTCTCCCAGCTGATGAATTGCTTTATTCGAGTAAACAAATTTTCCTAATCTTTCTGTTCAAGCGCCATCTAC | 1.09 RPM ratio (pull-down/input)
GATGATTGTTCTCCCAGCTGATGAATTGCCCATGTCGAGTAAACAAATTTTCCTAATCTTTCTGTTCAAGCGCCATCTAC | 0.577 RPM ratio (pull-down/input)
GATGATTGTTCTCCCAGCTGATGAATTATGTAATTCGAGTAAACAAATTTTCCTAATCTTTCTGTTCAAGCGCCATCTAC | 3.03 RPM ratio (pull-down/input)
GATGATTGTTCTCCCAGCTGATGAATTAAGGGAGTCGAGTAAACAAATTTTCCTAATCTTTCTGTTCAAGCGCCATCTAC | 0.249 RPM ratio (pull-down/input)
GATGATTGTTCTCCCAGCTGATGAATTCTTTGCATCGAGTAAACAAATTTTCCTAATCTTTCTGTTCAAGCGCCATCTAC | 0.99 RPM ratio (pull-down/input)
GATGATTGTTCTCCCAGCTGATGAATTGCCACTCTCGAGTAAACAAATTTTCCTAATCTTTCTGTTCAAGCGCCATCTAC | 1.37 RPM ratio (pull-down/input)
GATGATTGTTCTCCCAGCTGATGAATTTGCCGATTCGAGTAAACAAATTTTCCTAATCTTTCTGTTCAAGCGCCATCTAC | 0.474 RPM ratio (pull-down/input)
GATGATTGTTCTCCCAGCTGATGAATTTGTTGTCTCGAGTAAACAAATTTTCCTAATCTTTCTGTTCAAGCGCCATCTAC | 7.77 RPM ratio (pull-down/input)

Sequence | binding signal
GATGATTGTTCTCCCAGCTGATGAATTATAGCCGTCGAGTAAACAAATTTTCCTAATCTTTCTGTTCAAGCGCCATCTAC | 0.504 RPM ratio (pull-down/input)
GATGATTGTTCTCCCAGCTGATGAATTGGTGTTGTCGAGTAAACAAATTTTCCTAATCTTTCTGTTCAAGCGCCATCTAC | 3.18 RPM ratio (pull-down/input)
GATGATTGTTCTCCCAGCTGATGAATTCTGTAGGTCGAGTAAACAAATTTTCCTAATCTTTCTGTTCAAGCGCCATCTAC | 0.948 RPM ratio (pull-down/input)
GATGATTGTTCTCCCAGCTGATGAATTGTTGTTATCGAGTAAACAAATTTTCCTAATCTTTCTGTTCAAGCGCCATCTAC | 6.7 RPM ratio (pull-down/input)
GATGATTGTTCTCCCAGCTGATGAATTCCTTGCATCGAGTAAACAAATTTTCCTAATCTTTCTGTTCAAGCGCCATCTAC | 0.828 RPM ratio (pull-down/input)
GATGATTGTTCTCCCAGCTGATGAATTCGCGGCATCGAGTAAACAAATTTTCCTAATCTTTCTGTTCAAGCGCCATCTAC | 0.76 RPM ratio (pull-down/input)
GATGATTGTTCTCCCAGCTGATGAATTTGTTAGTTCGAGTAAACAAATTTTCCTAATCTTTCTGTTCAAGCGCCATCTAC | 7.44 RPM ratio (pull-down/input)
GATGATTGTTCTCCCAGCTGATGAATTGAGTACTTCGAGTAAACAAATTTTCCTAATCTTTCTGTTCAAGCGCCATCTAC | 0.524 RPM ratio (pull-down/input)
GATGATTGTTCTCCCAGCTGATGAATTACACCTCTCGAGTAAACAAATTTTCCTAATCTTTCTGTTCAAGCGCCATCTAC | 0.705 RPM ratio (pull-down/input)
GATGATTGTTCTCCCAGCTGATGAATTTCTGTCTTCGAGTAAACAAATTTTCCTAATCTTTCTGTTCAAGCGCCATCTAC | 0.368 RPM ratio (pull-down/input)
GATGATTGTTCTCCCAGCTGATGAATTTCTTTTGTCGAGTAAACAAATTTTCCTAATCTTTCTGTTCAAGCGCCATCTAC | 1.65 RPM ratio (pull-down/input)
GATGATTGTTCTCCCAGCTGATGAATTTTATTGGTCGAGTAAACAAATTTTCCTAATCTTTCTGTTCAAGCGCCATCTAC | 4.94 RPM ratio (pull-down/input)
GATGATTGTTCTCCCAGCTGATGAATTGAACGGGTCGAGTAAACAAATTTTCCTAATCTTTCTGTTCAAGCGCCATCTAC | 0.23 RPM ratio (pull-down/input)
GATGATTGTTCTCCCAGCTGATGAATTATGCATCTCGAGTAAACAAATTTTCCTAATCTTTCTGTTCAAGCGCCATCTAC | 7.47 RPM ratio (pull-down/input)
GATGATTGTTCTCCCAGCTGATGAATTTAGCGGATCGAGTAAACAAATTTTCCTAATCTTTCTGTTCAAGCGCCATCTAC | 0.292 RPM ratio (pull-down/input)
GATGATTGTTCTCCCAGCTGATGAATTCTGCGTCTCGAGTAAACAAATTTTCCTAATCTTTCTGTTCAAGCGCCATCTAC | 4.55 RPM ratio (pull-down/input)
